Source: PubChem BioAssay (National Center for Advancing Translational Sciences (NCATS))
A selection: hits, their analogues and other compounds. The true share with any hit is near 7.4%.
SMN2 splice enh – enhancers of SMN2 splice variant expression; Potency, µM (series often up to 46.1 µM), without a hit: at the top dose activity change, positive = activation, most hits filed as activators; hit rate 2.8% among 210,000; AID 1458; HEK293 SMN2-luciferase splicing reporter, luminescence, 30-36 h; further: % of control where 0% means no effect; nearly all actives have a fitted effect of over 55% in size
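HEK293 cells carry an SMN2 […]–luciferase reporter in which exon 7 inclusion puts luciferase in frame. Cells were plated 10-12 h before compound addition, then incubated 30-36 h at 37C. ONE-Glo luminescence was read; sodium butyrate at 4.5 mM final served as control.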
FLuc counter – inhibits or activates purified firefly luciferase, miR-21 counter-screen. P08659. purified FLuc, Km substrates, luminescence inhibition. Potency, µM (highest dose often 57.5 µM), inactives show at the top dose activity change, negative = inhibition, usual class: inhibitors. hit rate 6.9% among 360,000. AID 588342;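 further: plate controls were vehicle for no effect and reference inhibitor for full effect; nearly all actives have a fitted effect of over 55% in size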
Target sequence (P08659 whole entry, looked up): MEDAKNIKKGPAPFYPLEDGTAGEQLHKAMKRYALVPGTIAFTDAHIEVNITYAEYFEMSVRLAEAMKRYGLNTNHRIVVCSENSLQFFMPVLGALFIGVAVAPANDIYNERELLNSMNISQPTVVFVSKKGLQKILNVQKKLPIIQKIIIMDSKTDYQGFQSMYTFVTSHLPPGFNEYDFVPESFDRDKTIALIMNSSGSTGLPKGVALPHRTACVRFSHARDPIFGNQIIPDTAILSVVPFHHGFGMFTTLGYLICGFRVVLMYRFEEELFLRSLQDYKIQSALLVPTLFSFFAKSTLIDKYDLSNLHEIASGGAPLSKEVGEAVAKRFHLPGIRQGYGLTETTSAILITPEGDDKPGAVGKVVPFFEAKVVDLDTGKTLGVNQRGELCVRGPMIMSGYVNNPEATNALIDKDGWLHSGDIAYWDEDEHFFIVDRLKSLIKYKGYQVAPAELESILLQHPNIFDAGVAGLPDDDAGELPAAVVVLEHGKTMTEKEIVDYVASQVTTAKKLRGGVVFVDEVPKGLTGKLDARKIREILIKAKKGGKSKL
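Purified P. pyralis luciferase, 10 nM final, with Km-level 10 uM D-luciferin and 10 uM ATP in 50 mM Tris acetate pH 7.5, 10 mM Mg acetate, 0.01% Tween-20, 0.05% BSA; 6-point qHTS titration about 60 µM downward; luminescence read.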
ELG1 genotox – inducers of genotoxicity in HEK293T ELG1-luciferase cells | HEK293T ELG1-luciferase reporter, luminescence, 16 h | Potency, µM (series often up to 46 µM), inactives show top-dose activity change, positive = activation, usual class: activators | hit rate 1.3% among 330,000; further: % of control where 0% means no effect; nearly all actives have a fitted effect of over 60% in size
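ELG1-luciferase HEK293T cells, 2,000/well; compound pinned in; 16 hr, 37 °C, 5% CO2; ONE-Glo, 30 min RT; luminescence on CCD imager.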
NPC1 promoter act – NPC1 promoter activation; hit rate 2.4% among 320,000; Huh7 NPC1 promoter luciferase reporter, 24 h; Potency, µM (doses to about 9.22 µM), for inactives: top-dose activation, usual class: activators; further: % of control where 0% means no effect; nearly all actives have a fitted effect of over 60% in size
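Quantitative HTS used a cell-based reporter: Huh7 cells stably bearing the NPC1 promoter upstream of luciferase were treated with compounds for 24 h, and promoter activation was read as luminescence.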
Rab9 prom act – activators of Rab9 promoter; Huh7 Rab9 promoter-luciferase reporter, luminescence, 24 h; Potency, µM (doses to about 9.22 µM), without a hit: at the top dose activation, negative = inhibition, actives largely listed as activators; hit rate 2.8% among 320,000; AID 485297; further: % of control where 0% means no effect; nearly all actives have a fitted effect of over 60% in size
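Using Huh7 cells stably transfected with Rab9 promoter–luciferase, compounds were incubated 24 h at 37 °C, 5% CO2; luciferase luminescence was read 10 min after reagent addition.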
p53 reactivator – mutant p53 re-activation in reporter cells. Potency, µM (titrated, usually from 92.2 µM), without a hit: top-dose activity change, positive = activation, most hits filed as activators. H1299 p53-A138V BP100-luciferase reporter, luminescence, 24 h. AID 504706. hit rate 0.063% among 320,000; further: % of control where 0% means no effect; nearly all actives have a fitted effect of over 45% in size
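p53-null H1299 cells stably carrying temperature-sensitive p53-A138V and a BP100-luciferase reporter were pinned with compounds (4-point, 1:5 series) and held 24 hrs at 37 deg C. Luminescence was read 10 min after detection reagent.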
An asterisk follows results filed as active; ? = inconclusive; . = no result given; [ ] = dose if it differs, or a comment. The call rests on the fitted dose curve; in most records, active means well fitted curve in the direction sought with a large enough effect; inconclusive means small, poorly fitted or top-dose-only effect, or another doubt; inactive means no such curve, though single readings can be large; an effect the other way counts as inactive or inconclusive. Potency means the concentration at half of the fitted maximal effect.

SMILES	SMN2 splice enh	FLuc counter	ELG1 genotox	NPC1 promoter act	Rab9 prom act	p53 reactivator
CCOc1ccc(-c2cn3ccccc3n2)cc1[N+](=O)[O-]	7.9µM*	2.7µM*	?	3.5µM*	2.2µM*	?
COCCNc1nnc(SCC(=O)c2ccc3c(c2)OCO3)s1	3%	-9%	1%	15%	0%	0%
O=C(Cc1ccccc1)Nc1nc(-c2ccc(F)c(F)c2)cs1	.	?	-7%	-4%	9%	0%
O=C(CSc1nc2ccccc2nc1Cc1ccc(Cl)cc1)Nc1ccc2c(c1)OCO2	.	-6%	.	.	.	.
CN(C)c1ccc(/C=N/Nc2nncc3ccccc23)cc1	.	0.43µM*	0.73µM*	0.32µM*	0.32µM*	?
CC(=O)NS(=O)(=O)c1ccc(NC(=O)c2ccccn2)cc1	0%	-4%	0%	-6%	-18%	5%
CCC(=O)Nc1nc2ccc(S(C)(=O)=O)cc2s1	35%	-6%	7%	-1%	15%	?
Nc1cccc(OCc2nc(N)nc(N)c2-c2ccc(Cl)cc2)c1	-12%[9.22 µM]	.	.	.	.	.
Clc1ccccc1Nc1ncnc2c1nc1n2CCCCC1	.	17µM*	.	.	.	.
Cc1ccc(C(=O)Nc2ncc3c(Cl)cccc3n2)cc1	0.032µM*	0.27µM*	?	?	0.16µM*	-6%
Cc1ccc(S(=O)(=O)Nc2ccccc2C=O)cc1	-20%[9.22 µM]	.	.	.	.	.
O=C(Nc1cccc(C(F)(F)F)c1)Nc1cccs1	5%	12µM*	.	.	.	.
Cc1ccc(C)c(Cn2c(=O)n(CCCCC(=O)NCc3ccccc3Cl)c(=O)c3ccccc32)c1	4%	-1%	.	.	.	.
Cc1ccc(C(O)C2=CCCC2=O)cc1 (centres undefined)	-2%	.	.	.	.	.
COC(=O)c1ccc(CN2CCN(CC(C)C)C(CCO)C2)cc1 (centres undefined)	.	-1%	-3%	1%	0%	-12%
CC(C)CCN1C(=O)c2ccc(C(=O)Nc3c[nH]c(=O)[nH]c3=O)cc2C1=O	-4%	-1%	0%	-1%	0%	2%
FC(F)(F)c1ccccc1-c1nc(-c2ccncc2)no1	.	?	6%	1%	7%	13%
COc1ccc(NC(=S)NC(=O)c2ccccc2)cn1	.	13µM*	?	?	1.8µM*	.
O=C1OCCC/C1=C\c1ccc2c(c1)OCO2	.	-11%	-3%	-6%	1%	6%
Cc1ccc(CNCc2c(C(=O)O)c(C)n(Cc3ccc(C)cc3)c2C)cc1	5%	4%	.	.	.	.
O=C(c1nc2ccccc2s1)N1CCSCC1	10%	?	18µM*	23%	?	?
CCCCNC(=O)CSc1nc2cc3c(cc2c(=O)n1CCCC(=O)NCc1ccc(OC)cc1)OCO3	.	-4%	.	.	.	.
Nc1nnc(SCC(=O)c2ccc3ccccc3c2)s1	?	19µM*	12µM*	4.5µM*	4µM*	?
CCCn1nnc(NC(=O)c2ccc3ccccc3c2)n1	.	15µM*	3%	?	?	?
N#Cc1ccc(OC(=O)c2cc(-c3ccc(Cl)cc3)on2)cc1	.	-19%	.	.	.	.
SMILES	SMN2 splice enh	FLuc counter	ELG1 genotox	NPC1 promoter act	Rab9 prom act	p53 reactivator
O=C(c1ccccc1)c1cc2ccc(O)cc2oc1=O	0%	19µM*	6%	23%	14%	9%
CCCC(=O)Nc1ccc(-c2csc(NNC(C)=O)n2)cc1	.	-17%	-1%	0%	1%	3%
Cn1cc(CNC(=O)c2cnn3c2NC(=C2CC2)C=C3C(F)F)cn1	.	0%	.	.	.	.
CCCCC(=O)Nc1ccc(NC(=O)c2ccc3c(c2)OCO3)cc1OC	29%	11µM*	13%	15%	0%	-13%
CCCCCCSc1ccc(-c2nc3ccccn3c2NCCCC)cc1	.	?	1%	-1%	1%	-2%
CC(=O)Nc1cccc(C(=O)Nc2ccccc2C(=O)O)c1	5%	24µM*	-1%	-1%	8%	22%
CC(C)C[C@@H](CC(=O)N[C@@H](CCCN)CC(=O)N[C@@H]1CCCC[C@H]1C(=O)N[C@H](CC(=O)N[C@@H](CCC(=O)O)CC(=O)O)Cc1ccccc1)NC(=O)[C@@H]1CNCC[C@H]1N	-1%	.	.	.	.	.
CC(C)NC(=O)[C@H]1C[C@@H]1[C@H](NC(=O)OCc1ccccc1)c1ccccc1	-9%	.	.	.	.	.
O=C(Nc1ccc(N2CCCCC2)cc1)c1ccccn1	-77%	0.067µM*	?	?	?	-10%
Cc1ccc(C(=O)Oc2cc(C)n(C)c(=O)c2)cc1	-15%	15µM*	-2%	-7%	-3%	7%
CCOc1ccc(C(=O)/C=C/c2cc(OC)c(OC)c(OC)c2)cc1	-57%	?	-9%	-7%	-15%	-11%
Nc1ccccc1C(=O)Nc1cccc(C(=O)O)c1	17%	2.7µM*	3%	?	2.2µM*	-5%
COc1cc(C(=O)N/N=C/c2sc(=O)n(-c3ccccc3)c2Cl)cc(OC)c1OC	-4%	6µM*	7%	-4%	-8%	9%
CN(C)c1ccc(NC2=C(Cl)C(=O)c3ccccc3C2=O)cc1	-83%	7.6µM*	?	1%	-41%	-20%
Cc1nc(C)c(-c2csc(Nc3ccc(F)cc3)n2)s1	-19%	?	23%	12%	?	?
COc1ccc(C(=O)/C=C2/C(=O)Nc3ccccc32)cc1OC	.	-14%	7%	-1%	-1%	1%
O=C(NCc1ccccc1)c1ccc(CSc2ccccc2)o1	-11%	?	-4%	-1%	-7%	-13%
Cc1ccccc1C(=O)Nc1ccc(Cl)cn1	29%	17µM*	10µM*	2.5µM*	3.5µM*	26%
COc1ccc(-c2nc(SCC(=O)Nc3c(C)cc(C)cc3C)n[nH]2)cc1	.	15µM*	.	.	.	.
COc1ccc(/C=N/Nc2ncc(Br)cn2)c(OC)c1	22µM*	2.7µM*	7.3µM*	9%	?	?
Cc1ccc(-c2nc(C#N)c(NCC3CCCO3)o2)cc1 (centres undefined)	13µM*	21µM*	?	?	?	7%
COc1ccc(N2CCN(C(=O)Nc3cccc(C(F)(F)F)c3)CC2)cc1	-26%	1%	-3%	2%	-4%	-6%
CCOC(=O)c1ccc(N/C=C/C(=O)c2ccco2)cc1	14µM*	1.3µM*	0.73µM*	1.6µM*	1.3µM*	17%
CCCCC(=O)Nc1nnc(SCC(=O)Nc2ccc(OC)cc2)s1	.	1%	?	-7%	0%	-4%
NS(=O)(=O)c1ccc(N=Nc2c(O)ccc3ccccc23)cc1	8%	-2%	-10%	7%	7%	-7%
Nn1c(SCc2ccccc2)nc2c(cnn2-c2ccccc2)c1=O	13µM*	11µM*	?	?	3.2µM*	21%
CC(C)OC(=O)c1cccc(-c2ccc(C=O)o2)c1	13µM*	?	?	17%	15%	?
